Calls of active or inactive are those of the source. Cut-off read from the data, not from the text of the source: active = parasite load remaining mostly below about 12% (no sharp cut-off); inactive = mostly above about 10%.
Assay: liver-stage malaria parasite growth inhibition, primary screen, cell-based, HepG2, luciferase luminescence, HepG2 viability (AID 624349);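 note: 100% = mean of DMSO negative control wells on the same plate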
Settings: P. berghei liver stage in HepG2, luciferase luminescence, concentration not given here; parasite load remaining: stronger effect = lower value; viability: measured here: HepG2 viability without parasites

SMILES	parasite load remaining	viability [%]
Cc1ncc2ccccc2c1C#N	44.1% (inactive)	86.2
CC(=O)O/N=C1\C(c2c(O)[nH]c3cc(Br)ccc23)=Nc2ccccc21	14.7% (inactive)	97.9
CC(=O)NC1SCCC1=O (stereo unspecified)	139% (inactive)	87.1

Reference: PubChem BioAssay
